Compound activity (PubChem)
The full list was thinned out, with hits kept by preference.
aSyn 5UTR act – Activators via SNCA 5'UTR binding, MLPCN. 7.1% of 300,000 active. alpha-synuclein 5'UTR reporter, activators screen. AID 1814, 2009. activity score, % (tested at 7.5 µM), hits read low; in the data active = activity score below about -60%
Numbers without * were called inactive.

SMILES | aSyn 5UTR act
CC(=O)c1cccc(NC(=O)c2ccc3c(Cl)c4c(nc3c2)CCCC4)c1 | -83*
COc1ccc(-c2coc3cc(O)cc(O)c3c2=O)cc1 | -115*
CC(C)(C)c1ccc(C(=O)CS(=O)(=O)c2ccccc2)cc1 | -133*
COc1ccccc1C(=O)NNC(=O)c1ccccc1 | -74*
O=C(/C=C/c1ccco1)NC1=NCCS1 | -108*
COc1cccc(C(=O)Nc2ccc3c(c2)OCO3)c1OC | -128*
COc1ccc(C2C(C#N)=C(N)Nc3nc4ccccc4n32)cc1 (stereo not drawn) | -179*
CSc1nc(N)nc(SCC(=O)c2ccc(C)cc2)c1C#N | -113*
CCOc1ccc(NC(=S)NC(=O)/C=C/c2ccco2)cc1 | -91*
c1ccc(-c2csc(-c3ccc(-c4csnn4)cc3)n2)cc1 | -192*
COc1ccccc1OCCNC(=O)c1cc(F)c(F)cc1Cl | -76*
COc1ccc(C(=O)Nc2ccc(Cl)cn2)cc1Cl | -182*
CCOc1cccc(C=Nc2cc(C)cc(C)c2O)c1O | -85*
Clc1cccc2sc(N3CCCCC3)nc12 | -109*
Cc1ccc(CNc2ccc3c(c2)ncn3C(C)(C)C)cc1 | -97*
CCC(=O)N(CC)c1nc(-c2ccc(OC)cc2)cs1 | -161*
CCOc1ccc(-c2nc(C#N)c(NC3CC3)o2)cc1 | -95*
COc1ccc(-c2nc3nc(C)cc(C)n3n2)cc1 | -135*
CCN=c1scc(-c2ccco2)n1/N=C/c1ccc(O)cc1 | -173*
Cc1ccc(NC(=O)c2cc(C)no2)cc1 | -75*
COC(c1ccccc1)c1nnc(CCC(=O)N(C)C(C2CC2)C2CC2)o1 (stereo not drawn) | -147*
CC(=O)N1CCN(c2ccc(NC(=O)c3cccc(Cl)c3)cc2)CC1 | -122*
NC(=Nc1ccc(Br)cc1)c1ccccc1 | -75*
O=[N+]([O-])c1cccc(-c2csc(Nc3ccccc3)n2)c1 | -299*
Cc1cc(-c2nnc3n2N=C(c2ccc(F)cc2)CS3)n[nH]1 | -77*
SMILES | aSyn 5UTR act
COc1ccc(-c2cn(CC3CCCCC3)nn2)cc1 | -120*
CC1=NN(c2ccccc2)C(=O)/C1=C/c1ccc[nH]1 | -181*
Cc1ccccc1C(=O)Nc1ccc(Br)c(C)n1 | -113*
COc1cccc(NC(=S)NCc2cccs2)c1 | -72*
COc1cc(C2CC(=O)Nc3n[nH]c(-c4ccccc4)c32)cc(OC)c1OC (stereo not drawn) | -120*
CCS(=O)(=O)c1ccc2oc(Nc3ccccc3Cl)nc2c1 | -154*
O=[N+]([O-])c1ccc(O)c(C2=NNC(c3ccccc3F)C2)c1 (stereo not drawn) | -122*
Nc1nc2ccccc2n1C(=O)CCc1ccccc1 | -63*
COc1ccc(NC(=O)/C=C/C(=O)O)cc1Cl | -105*
Cc1ccc(NC(=O)Nc2ccc3c(c2)C(=O)OC3)cc1Cl | -83*
CS(=O)(=O)N1N=C(c2ccc(Br)cc2)CC1c1cccs1 (stereo not drawn) | -117*
CC(=O)c1c(C)oc2c1C(=O)c1ccccc1C2=O | -62*
COc1ccc(NC(=O)N2CCn3c2nc2ccccc23)cc1 | -64*
CC(C)(C)C(=O)/C(=C\c1cccc([N+](=O)[O-])c1)n1cncn1 | -129*
Cc1nc2nc(-c3ccc(Cl)cc3)nn2c(C)c1Cl | -235*
Cc1ccc(O)c(NC(=S)NC(=O)c2ccccc2Cl)c1 | -120*
CC1CC(C)CN(CCCNC(=O)c2ccc3nc(N4CCCCC4)sc3c2)C1 (stereo not drawn) | -273*
CSCCC(=O)N1CCC(n2nccc2NC(=O)c2ccc3c(c2)OCO3)CC1 | -84*
Cc1ccc(-c2cc3ccccc3nc2N)cc1 | -93*
CC(C)CN(C(=O)c1ccc(=O)n(C)n1)c1nc2ccccc2s1 | -109*
O=C(c1ccco1)N1CCC(c2ccccc2)C1 (stereo not drawn) | -109*
CCc1ccc2oc(C(=O)Nc3nonc3C)c(C)c2c1 | -138*
O=C(CNC(=O)c1cccs1)c1ccc(Cl)cc1 | -89*
O=C(COc1ccc(C(=O)c2ccccc2)cc1)NCc1ccc(F)cc1 | 113
COc1cccc(NC(=O)c2cc(=O)c3ccccc3o2)c1 | -72*
SMILES | aSyn 5UTR act
CCOc1ccc(NC(=O)N2CCC(c3nc4ccccc4[nH]3)CC2)cc1 | -71*
CC(C)(C)n1ncc2c(=O)n(CC(=O)c3ccccc3)cnc21 | -107*
Cc1ccc2cccc(OCCCOc3ccccc3F)c2n1 | -74*
Cc1ccc(NC(=O)C(=O)Nc2ccc(C)cn2)nc1 | -66*
Cc1ccc(Cn2ccc(=O)c(OCc3ccccc3)c2C)cc1 | -110*
Cc1cnc(NC(=O)C2COc3ccccc3O2)s1 (stereo not drawn) | 71
CCOC(=O)Nc1nc(-c2ccc(Cl)cc2Cl)cs1 | -97*
